Data: ChEMBL document CHEMBL3988442, “University of Dundee, Small-Polar-MMV Screening Library” (2021)
About 420 (0.61%) of roughly 69,000 compounds showed an effect of 50% or more. This is one part of a sample in which strong results are shown more often than they occur.

Target: T1, Histidine--tRNA ligase (Leishmania infantum) (UniProt A4I591)
T1 sequence (whole entry): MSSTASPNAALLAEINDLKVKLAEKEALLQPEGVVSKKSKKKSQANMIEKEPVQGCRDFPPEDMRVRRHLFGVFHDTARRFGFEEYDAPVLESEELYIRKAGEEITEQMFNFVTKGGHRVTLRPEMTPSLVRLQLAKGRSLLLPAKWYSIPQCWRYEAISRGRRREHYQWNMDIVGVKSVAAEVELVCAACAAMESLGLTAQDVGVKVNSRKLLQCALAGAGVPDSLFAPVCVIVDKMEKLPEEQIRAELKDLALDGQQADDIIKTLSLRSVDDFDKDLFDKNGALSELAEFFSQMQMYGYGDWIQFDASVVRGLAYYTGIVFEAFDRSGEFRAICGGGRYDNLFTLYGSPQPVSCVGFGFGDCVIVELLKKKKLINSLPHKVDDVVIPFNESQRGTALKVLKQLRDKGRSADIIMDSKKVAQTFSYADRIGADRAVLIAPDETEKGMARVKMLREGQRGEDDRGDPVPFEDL
Test: Leishmania infantum Histidine tRNA synthetase (LdHisRS)
Format: functional
Parameters: scale not given: in the data most compounds retested in dose-response had high values
Details: 30 µM

Q: `CCCn1cc(NC(=O)c2ccc(N(C)CC)cc2)ccc1=O` was tested. Which Percent Effect did it give?
A: 31.5%

Q: `CN1CCO[C@@H]2CN(S(=O)(=O)c3ccc(F)cc3)CC[C@@H]2C1` was tested. Which Percent Effect did it give?
A: 17.9%

Q: `Cc1cccc(CN2C[C@@H]3CN(C(=O)c4ccnnc4)C[C@@H]3C2=O)c1` was tested. Which Percent Effect did it give?
A: 28.6%

Q: How did the Percent Effect turn out when `COc1ccc(C2CC(=O)Nc3nc(N4CCOCC4)sc32)c(OC)c1` (centres undefined) was run?
A: 115%

Q: With `COCC(=O)N1CC[C@@H]2CN(Cc3cccc(Cl)c3)S(=O)(=O)[C@@H]2CC1` as the compound, how does the Percent Effect read?
A: 3.77%

Q: For `NC(=O)C1=NC2=NS(=O)(=O)c3ccccc3N2N1Cc1ccc(Cl)cc1`, which Percent Effect is on record?
A: 58.1%

Q: Which Percent Effect does the source give for `O=C(Cc1csc(-c2ccco2)n1)N1CCN(c2cnccn2)CC1` here?
A: 56.8%

Q: For `CCCN1C[C@H]2CC[C@@H]1CN(Cc1cccc(-n3cccn3)c1)C2`, which Percent Effect is on record?
A: 14.2%

Q: How did the Percent Effect turn out when `Cn1ccc(C(=O)N2C[C@H]3CCC[C@@]3(COCc3cccnc3)C2)n1` was run?
A: 7.96%

Q: With `CN1CCC(O)(CCNC(=O)[C@@]23CNC[C@@H]2CN(C2CCCC2)C3)CC1` as the compound, how does the Percent Effect read?
A: 10.3%

Q: `O=C(N[C@@H]1CN(Cc2ccc3c(c2)OCO3)[C@@H]2CCCO[C@@H]21)C1CC1` was tested. Which Percent Effect did it give?
A: 7.55%

Q: For `COc1cccc(C2CC(=O)Nc3nc(N4CCCCC4)sc32)c1OC` (centres undefined), which Percent Effect is on record?
A: 120%

Q: How did the Percent Effect turn out when `CC(C(=O)NCc1ccc(N2CCNC(=O)C2)cc1)c1cccs1` (centres undefined) was run?
A: 20.9%

Q: How did the Percent Effect turn out when `CC(=O)N1[C@H](Cn2cncn2)C[C@@H]2CN(CC3CC3)CC[C@@H]21` was run?
A: 11.1%

Q: Which Percent Effect does the source give for `CN1CCCCC12CCN(c1nncs1)CC2` here?
A: 6.2%

Q: How did the Percent Effect turn out when `NCc1ccnc(Oc2ccc(F)cc2)c1` was run?
A: 30.1%

Q: Which Percent Effect does the source give for `CN1CCN(c2cccc(NC(=O)NCc3csc(N(C)C)n3)c2)C1=O` here?
A: 64.7%

Q: `O=C(CC1=CSC2=NCCN12)N1CCCC(CCc2cccc(F)c2)C1` (centres undefined) was tested. Which Percent Effect did it give?
A: 28.3%

Q: Which Percent Effect does the source give for `c1ccc(Cc2noc(CN3CCc4cncnc4C3)n2)cc1` here?
A: 43%

Q: Which Percent Effect does the source give for `Cc1oncc1C(=O)N[C@@H]1CN(Cc2ccco2)C[C@@H]2CCCO[C@@H]21` here?
A: 4.54%

Q: With `O=C(Cc1csc(-c2ccco2)n1)N1CCN(c2nccs2)CC1` as the compound, how does the Percent Effect read?
A: 20%

Q: For `Cc1ccc(N2CC[C@H]3C[C@H](C(=O)NCc4ccco4)O[C@H]3C2)nn1`, which Percent Effect is on record?
A: 18.1%

Q: For `CN(C)c1ncccc1N(C)C(=O)Cn1cc(-c2ccccc2)nn1`, which Percent Effect is on record?
A: 0%

Q: `Cc1ccc2c(c1)C1(CC2)CCN(c2nncs2)CC1` was tested. Which Percent Effect did it give?
A: 24.8%

Q: With `CNc1nc2c(s1)C(c1cc(Cl)ccc1F)CC(=O)N2` (centres undefined) as the compound, how does the Percent Effect read?
A: 42.5%

Q: For `N#Cc1ccc(C(=O)N2C[C@H](OCc3cccnc3)[C@H]3COC[C@H]32)cc1`, which Percent Effect is on record?
A: 6.94%

Q: How did the Percent Effect turn out when `CN(C)C(=O)CN1CC[C@H]2CN(C3CCOCC3)C[C@@H]2C1=O` was run?
A: 11.7%

Q: Which Percent Effect does the source give for `Cc1cccc(CO[C@@H]2CC[C@H]3[C@H]2OCCN3Cc2cc(C)on2)n1` here?
A: 22.2%

Q: Which Percent Effect does the source give for `CN1CCN(Cc2nnc(C3CCN(CC4CC4)CC3)n2C)CC1` here?
A: 21.1%
